This note sets out measurements from PubChem BioAssay (EPA / NIEHS).

Broadly, the AC50 is the midpoint of the concentration-response curve, whichever way the signal moves.

Some compounds were tested as several samples or in several runs, with calls that do not always agree. Activity calls are given as the source filed them. How the source made its calls: active means hit-call score of the fitted dose curve at least 0.9, where 1 is the maximum; inactive means score below 0.9.

This experiment is described as follows: CCTE_Shafer_MEA_dev_per_burst_spike_percent: CCTE's Neural Network Formation Assay for Percent of Spikes in a Burst, Shafer Lab (AID 2284032). On the procedure:
CCTE_Shafer_MEA_dev assay is conducted using Axion Biosystems 48 well microelectrode array (MEA) plates and Maestro recording system. Each well of the MEA plate contains a grid of 16 microelectrodes embedded in the culture surface. Electrically active cells, such as neurons, can be cultured over the electrodes, and electrical activity in these cells can be recorded extracellularly. The spontaneous firing of neurons is captured from each electrode on a microsecond timescale providing both temporally and spatially precise data. […] The CCTE_Shafer_MEA_dev assay uses primary cultures of rat cortical neurons. Recordings are made on days post-plating 5, 7, 9 and 12. As these cultures mature over time, neural networks develop functional activity and form cohesive networks in which electrical activity can be highly coordinated. CCTE_Shafer_MEA_dev_per_burst_spike_percent is 1 of 19 assay components of the CCTE_Shafer_MEA_dev assay. It measures the percentage of spikes (action potential firings) in a single-electrode burst (temporally-clustered group of spikes) as the total number spikes in bursts divided by the total number of spikes during a recording in a microelectrode array (MEA) using Axion Biosystems Maestro 768 channel amplifier with the AxIS adaptive spike detector. The percent of spikes in bursts is averaged across the actively bursting electrodes to report a well-mean value. To collapse across multiple recordings made on days post-plating 5, 7, 9 and 12, the trapezoidal area-under-the-curve of the component is calculated.Data from the assay component CCTE_Shafer_MEA_dev_per_burst_spike_percent was analyzed into 1 assay endpoint. This assay endpoint, CCTE_Shafer_MEA_dev_per_burst_spike_percent, was analyzed in the negative analysis fitting direction relative to DMSO as the negative control and baseline of activity. Using a type of functional reporter, gain or loss-of-signal activity can be used to understand electrical activity.
On the day prior to culture, each well was coated thoroughly with 150 uL of 0.05% polyethyleneimine (PEI, Sigma Cat P3143) in 50 mM HEPES (Sigma Cat H7523) at a pH of 8. The plate was incubated at 37C for one hour. PEI was rinsed out with 500 uL of sterile water three times. Plates were stored at 4C until the day of culture. This culture was plated at a seeding density of 1.5 x 10^5 cells/well on a 48-well MEA plate, prepared as described above. Cells were administered via a 25 uL media/laminin ([…]; Sigma Cat L2020-1MG) drop directly onto the microelectrode array, as adding the cells with the laminin results in better attachment than pre-coating with laminin. After 2 hours, an additional 475 uL of cortical media was added and the cells returned to the incubator. Exposure starts at day 0 of plating and is continued over twelve days of network development until the experiment is terminated. Cells are fed with fresh medium on DIV 5 and 9, following the recordings on those days. The entire volume of media in the well is exchanged and any vehicle or compound treatment is renewed. Complete details are found in OP-NHEERL/ISTD/SBB/TJS/2015-03-r0 (available on request, email shafer.tim@epa.gov). Measurement of the electrical activity is non-invasive, and recordings can be made from the same plate over multiple different days of the culture. In cortical neurons, this allows for the measurement of extracellular action potentials over the period during which networks form in the MEA plate.
With `CCCCC(CC)COC(=O)c1c(Br)c(Br)c(Br)c(Br)c1C(=O)OCC(CC)CCCC` (stereo unspecified), the molecule was called inactive.

Take `CO/N=C(/C(=O)OC)c1ccccc1COc1ccccc1C`: the AC50 was 0.639 µM (active).

For `C=CC(=O)OCC(F)(F)C(F)F`, the AC50 is 5.66 µM (active). `O=C(O)C(F)(F)OC(F)(F)C(F)(F)OC(F)(F)F`: the call was inactive. For `O=P1(N(CCCl)CCCl)NCCCO1` (stereo unspecified), the molecule was classed as inactive. Regarding `CC(C)(C)c1ccccc1OP(=O)(Oc1ccccc1)Oc1ccccc1`, the AC50 was 26.2 µM (active) and the molecule was called inactive. For `O=C(O)C(F)(F)C(F)(F)C(=O)O`, the result was inactive. As for `O=C(O)C=CC(F)(C(F)(F)F)C(F)(F)F`, the call was inactive. As to `CCOP(=S)(OCC)SCSCC`, the AC50 was 74.7 µM (active) and the molecule was classed as inactive. Take `c1cc2c3c(cccc3c1)CC2`: the molecule was classed as inactive. With `O=C(O)C(F)(F)OC(F)(F)C(F)(F)OC(F)(F)C(=O)O`, the outcome was inactive. As to `CCCCC(CC)COP(=O)(Oc1ccccc1)Oc1ccccc1` (stereo unspecified), the outcome was inactive. The same measure, in the same setting: as for `OCC(F)(F)OC(F)(F)C(F)(F)OC(F)(F)C(F)(F)OC(F)(F)F`, the entry is “inactive”. Turning to `ClC1=C(Cl)C2(Cl)C3C(Cl)C(Cl)CC3C1(Cl)C2(Cl)Cl` (stereo unspecified), the AC50 is 6.7 µM (active). Take `CCOc1ccc(C(C)(C)COCc2cccc(Oc3ccccc3)c2)cc1`: the AC50 is 10 µM (active). `CC(O)C(F)(F)C(F)(F)F` (stereo unspecified): the molecule was called inactive.

On to `O=C(O)C1C(C(=O)O)C2(Cl)C(Cl)=C(Cl)C1(Cl)C2(Cl)Cl` (stereo unspecified), for which the outcome was inactive. Same read-out and setting: the same measure for `OCC(F)(F)OC(F)(F)C(F)(F)OC(F)(F)C(F)(F)OC(F)(F)CO`: “inactive”; for `O=P(Oc1ccccc1)(Oc1ccccc1)Oc1ccccc1`: “inactive”; for `CCC1(c2ccccc2)C(=O)N=C(O)NC1=O` (stereo unspecified): “inactive”.

For the molecule `O=C(O)C(F)(OC(F)(F)C(F)(F)C(F)(F)F)C(F)(F)F` (stereo unspecified), the outcome was inactive.

On to `O=S(=O)(c1ccc(O)cc1)c1ccc(O)cc1`, for which the outcome was inactive.

Regarding `OCC(F)(F)OC(F)(F)C(F)(F)OC(F)(F)CO`, the result was inactive. The same measure, in the same setting: the same measure for `c1ccc(OP(Oc2ccccc2)Oc2ccccc2)cc1`: “inactive”.
